We go through 38 molecules from PubChem BioAssay (NCATS).

Molecules are shown by their SMILES. Values without a mark were called inactive. The call rests on the fitted dose curve; in most records, active means well fitted curve in the direction sought with a large enough effect; inconclusive means small, poorly fitted or top-dose-only effect, or another doubt; inactive means no such curve, though single readings can be large or run the other way.

Sequence of Hexokinase-4 (Homo sapiens) + Glucokinase regulatory protein (Homo sapiens) (P35557 whole entry, looked up): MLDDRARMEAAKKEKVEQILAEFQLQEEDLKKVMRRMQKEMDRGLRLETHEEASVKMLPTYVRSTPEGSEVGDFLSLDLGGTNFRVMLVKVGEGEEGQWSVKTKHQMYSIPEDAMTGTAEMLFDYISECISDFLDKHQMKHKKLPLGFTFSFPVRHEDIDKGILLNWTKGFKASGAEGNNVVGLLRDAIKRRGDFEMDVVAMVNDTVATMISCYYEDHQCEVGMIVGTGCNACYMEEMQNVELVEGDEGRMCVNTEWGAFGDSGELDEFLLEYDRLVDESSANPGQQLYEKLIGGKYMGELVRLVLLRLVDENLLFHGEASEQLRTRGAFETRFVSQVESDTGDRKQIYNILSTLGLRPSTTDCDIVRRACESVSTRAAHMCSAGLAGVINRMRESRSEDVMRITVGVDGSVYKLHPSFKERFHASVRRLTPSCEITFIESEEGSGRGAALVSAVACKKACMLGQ
Sequence of Hexokinase-4 (Homo sapiens) + Glucokinase regulatory protein (Homo sapiens) (Q14397 whole entry, looked up): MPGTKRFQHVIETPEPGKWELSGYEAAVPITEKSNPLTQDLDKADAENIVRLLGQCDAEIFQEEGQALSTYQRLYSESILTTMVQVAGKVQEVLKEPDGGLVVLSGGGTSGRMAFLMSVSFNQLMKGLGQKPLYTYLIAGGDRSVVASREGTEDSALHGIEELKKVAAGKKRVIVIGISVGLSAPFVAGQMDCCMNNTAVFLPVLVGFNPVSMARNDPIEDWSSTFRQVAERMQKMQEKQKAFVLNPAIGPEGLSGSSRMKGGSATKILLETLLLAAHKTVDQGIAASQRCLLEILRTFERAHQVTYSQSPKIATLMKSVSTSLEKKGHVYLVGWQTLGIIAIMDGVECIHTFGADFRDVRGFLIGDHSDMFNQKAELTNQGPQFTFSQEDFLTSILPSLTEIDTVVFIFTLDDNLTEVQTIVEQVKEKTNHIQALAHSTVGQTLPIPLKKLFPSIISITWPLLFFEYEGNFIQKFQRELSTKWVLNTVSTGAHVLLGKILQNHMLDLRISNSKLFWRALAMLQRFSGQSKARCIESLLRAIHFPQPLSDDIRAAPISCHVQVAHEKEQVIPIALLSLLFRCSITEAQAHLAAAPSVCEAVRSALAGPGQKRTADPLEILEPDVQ

In this experiment the target is Hexokinase-4 (Homo sapiens) + Glucokinase regulatory protein (Homo sapiens) (UniProt P35557+Q14397). Briefly: qHTS assay for inhibitors of recombinant human GCK-GKRP interaction: Diaphorase-coupled assay (AID 743205). Particulars: G6PDH/diaphorase resorufin fluorescence; series mostly up to 57.5 µM; activity change, positive = activation: at the top concentration. In outline:
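Compounds pre-incubated 20 min with substrate, then 10 nM GST-GCK with 10 nM FLAG-GKRP added. GCK activity coupled via G6PDH and diaphorase to resorufin (5 mM glucose, 0.4 mM ATP, 0.15 mM NADP+, pH 7.6), read kinetically over 30 minutes at Ex 525/Em 590 nm.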
(qHTS replaces the single test concentration by a dilution series.)
On to `CC(=O)/C(C)=N/O`, for which the “activity change, positive = activation” value is 1.28%.
`C=CCN1CCc2c(cc(O)c(O)c2Br)[C@@H](c2ccccc2)C1`: the “activity change, positive = activation” value is -13.4%.
As to `CN(CC[C@@H](Oc1ccc(C(F)(F)F)cc1)c1ccccc1)CC(=O)O`, the “activity change, positive = activation” value is -3.88%.
For `O=C(O)/C=C/c1ccc(O)c(O)c1` the value was -5.58%; for `C=CCn1c(=O)c2c(nc(-c3ccc(S(=O)(=O)O)cc3)n2C)n(C)c1=O`, 2.71%.
Take `CC1CCN(CC[C@H]2CCCN2S(=O)(=O)c2cccc(O)c2)CC1`: the “activity change, positive = activation” value is -1.06%.
For `OC[C@H]1O[C@@H](n2cnc3cncnc32)[C@H](O)[C@@H]1O` the value was 0.888%.
In the case of `CC(=O)NNC(=O)N1Cc2ccccc2Oc2ccc(Cl)cc21`, the “activity change, positive = activation” value was -2.35%.
For `CCCCCCC/C=C\CCCCCCCCC(=O)O` the value was -2.49%; for `COc1cc(/C=C(\C#N)C(=O)c2ccc(O)c(O)c2)cc(I)c1O`, -36.2%; for `CCN(CC)CCCCCCCCOC(=O)c1cc(OC)c(OC)c(OC)c1`, 0.146%.
For `CC(=O)NCCc1c[nH]c2ccc(O)cc12` the value was -28.6%; for `O=C(O)/C=C/c1cnc[nH]1`, -1.01%.
Take `OC[C@H]1NC[C@@H](O)[C@@H]1O`: the “activity change, positive = activation” value was -0.3%.
In the case of `Cc1ccc2c(c1)C(N1CCN(C)CC1)=Nc1cccnc1N2`, the “activity change, positive = activation” value is -5.51%.
For the molecule `O=C(N[C@@H](Cc1ccccc1)C(=O)CCl)OCc1ccccc1`, the “activity change, positive = activation” value was -15.4%.
The same measure for `Nc1ncnc2c1nc(Br)n2C1OC2COP(=O)(O)O[C@@H]2C1O` (stereo partly drawn): 1.61%; for `N[C@@H](CS(=O)O)C(=O)O`: 0.409%; for `CCC(=O)N1CCN(C(=O)c2ccccc2)CC1`: -1.69%.
For `Cc1ccc([N+](=O)[O-])cc1S(=O)(=O)N(C)C` the value was -5.15%.
With `OC[C@H]1O[C@H](n2cnc3c(N[C@H]4CCC[C@@H]4O)ncnc32)[C@H](O)[C@@H]1O`, the “activity change, positive = activation” value is -4.03%.
The same measure for `COc1ccccc1N1CCN(CCCNc2c(C)c(=O)n(C)c(=O)n2C)CC1`: -1.13%.
With `CCCCCCCCCCCCCCCCCCOC[C@H](COP(=O)([O-])OCC[N+](C)(C)C)OC`, the “activity change, positive = activation” value was 3.71%.
For `COc1cccc(OC)c1OCCNCC1CSc2ccccc2O1` (stereo not drawn) the value was -2.5%; for `CC[n+]1c(/C=C/C=C2/N(C)c3ccccc3C2(C)C)sc2ccccc21`, -20.5%.
For `CCCn1c(=O)c2[nH]c(C3CCCC3)nc2n(CCC)c1=O` the value was -3.03%.
In the case of `CN(C)CCCc1cc(C(=O)Nc2ccc(-c3ccncc3)cc2)ccc1O`, the “activity change, positive = activation” value was -1.33%.
The same measure for `CC(N)(C(=O)O)c1ccc(C(=O)O)cc1` (stereo not drawn): 2.44%.
Take `C[N+](C)(C)CC=O`: the “activity change, positive = activation” value is -2.49%.
On to `CC(=O)O[C@H]1CC2(C)[C@@H](C[C@@H](O)[C@H]3[C@@]4(C)CC[C@@H](O)[C@@H](C)[C@@H]4CC[C@@]32C)C1=C(CCC=C(C)C)C(=O)O` (stereo partly drawn), for which the “activity change, positive = activation” value was -3.21%.
The same measure for `Cc1cc2c(cc1Cl)N(C(=O)Nc1ccnc3ccccc13)CC2`: -39.6%; for `CC(N)(Cc1ccc(O)c(O)c1)C(=O)O` (stereo not drawn): -15.1%; for `CCn1c(=O)[nH]c2cc(Cl)c(Cl)cc21`: -3.9%.
For `CC[C@H](NC(=O)c1c(C)c(-c2ccccc2)nc2ccccc12)c1ccccc1` the value was 2.64%; for `CCCCCCCCCC(=O)NC(CN1CCOCC1)[C@H](O)c1ccccc1` (stereo partly drawn), 1.06%.
For `O=C1Cc2c([nH]c3ccc(Br)cc23)-c2ccccc2N1` the value was 1.49%; for `NC1CCN(O)C1=O` (stereo not drawn), -2.58%.
Regarding `NC1(C(=O)O)CC1`, the “activity change, positive = activation” value was -2.62%.
